Test: small-molecule binders of probe aInhba, primary screen, biochemical, small-molecule microarray, 635/667 nm fluorescence (AID 1148);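 also: score merges 667nm spot fluorescence with signal-to-noise for antibody binding to printed compounds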
Conditions: higher = more signal

Structure (SMILES)	composite z-score
CCOC(=O)[C@H](Cc1ccccc1)NC(=O)CCC1CC(OC(=O)NCc2cccc3ccccc23)CC2(CCCC(COC(=O)NCCC(C)C)O2)O1 (stereo partly specified)	-0.231
CC(C)CON=C1[C@H]2CCn3c(=O)n(Cc4cc5c(cc4Cl)OCO5)c(=O)n3[C@H]2[C@H](O)[C@@H]2O[C@H]12	-0.0332
CC(CCC(=O)OC[C@H]1O[C@H](C#Cc2ccccc2)C=C[C@@H]1Oc1ccc(C)cc1)=NO[C@H](C)c1cn([C@H](CO)Cc2ccccc2)nn1	-0.149
COc1ccc(COC(=O)NN=C2C[C@@H](O)[C@@H](O)[C@@H]3[C@@H]4C(=O)N(c5ccc(F)cc5F)C(=O)[C@@H]4CC[C@H]23)cc1	-0.0719
C#CCCCON=C1[C@H]2CCn3c(=O)n(C)c(=O)n3[C@H]2[C@H](O)[C@@H]2O[C@H]12	0.0471
CC(C)=CCCC(C)=CCON=C1C[C@@H](O)[C@@H](O)[C@@H]2[C@@H]3C(=O)N(C(C)(C)C)C(=O)[C@@H]3CC[C@@H]12	-0.293
CCN1C(=O)[C@H]2[C@H]3[C@H](O)[C@H](O)CC(=O)[C@@H]3CC[C@H]2C1=O	-0.0719
O=C1CCCC=C1C(O)CCOC(c1ccccc1)(c1ccccc1)c1ccccc1 (stereo unspecified)	-0.128
COC(=O)CC=C[C@@H](C)[C@@H](C=NOC[C@H]1O[C@H](c2ccccc2)C=C[C@@H]1Oc1ccc(OC)cc1)NS(=O)(=O)c1ccc(C)cc1	-0.23
CC(CCN1CCCc2nc(C)c(C)cc21)=NO[C@@H](C)c1cc(-c2c(C)cc(C)cc2C)no1	0.111
CO[C@H](C1CCCCC1)[C@H](C)C=CCC(=O)OCCCc1ccccc1	-0.416
CC(C)=CCCC(C)=CCON=C1C[C@@H](O)[C@@H](O)[C@@H]2[C@@H]3C(=O)N(C[C@@H]4CCCO4)C(=O)[C@@H]3CC[C@H]12	-0.162
O=C1OCCC=C1C(O)CCc1ccccc1 (stereo unspecified)	-0.0562
COCOc1ccc(Br)cc1C(=O)[C@@H]1O[C@H]1c1cccc(OC)c1	-0.149
CC(C)=CCCC(C)=CCON=C1C[C@@H](O)[C@@H](O)[C@@H]2[C@@H]3C(=O)N(Cc4ccccc4)C(=O)[C@@H]3CC[C@H]12	-0.0736
COC(=O)[C@@H]1CC[C@H](C)[C@@H](c2ccc(C)cc2)N1C(=O)c1ccc(C=NOCC[C@@H]2C=C[C@H](OC(C)=O)[C@@H](COC(C)=O)O2)cc1	-0.0477
CON=C1[C@H]2CCn3c(=O)n(-c4ccccc4)c(=O)n3[C@H]2[C@H](O)[C@@H]2O[C@H]12	-0.268
CO[C@@H]1C=CCC(=O)N[C@@H](C)C(=O)OC[C@@H](OC)[C@H](C)CCCC(=O)OC[C@H]1C	-0.101

Structure (SMILES)	composite z-score
O=C1C[C@@H](O)[C@@H](O)[C@@H]2[C@@H]3C(=O)N(C[C@@H]4CCCO4)C(=O)[C@@H]3CC[C@@H]12	0.0956
CON=C[C@@H](C)[C@H](OCc1ccccc1)C(C)C	-0.0963
COC(=O)CC=C[C@@H](C)[C@@H]1C=C[C@H](O)[C@@H](CO)O1	-0.163
Cc1ccc(S(=O)(=O)n2c3ccccc3c3nnc(C(=O)c4ccccc4)nc32)cc1	0.0998
CC(C)CON=C1C[C@@H](O)[C@@H](O)[C@@H]2[C@@H]3C(=O)N(c4ccc(F)cc4F)C(=O)[C@@H]3CC[C@H]12	-0.243
CC(CCN1CCc2nc(-c3ccccc3)c(-c3ccccc3)cc2C1)=NOC[C@@H](O)COCc1ccco1	-0.0589
COc1cccc([C@H]2Oc3ccc(OC)cc3C(=NOC[C@@H](O)COCc3ccco3)[C@@H]2O)c1	-0.205
CC(CCN1CCCCc2nc(C)c(C)cc21)=NOC[C@@H](C)[C@H](OCc1ccccc1)C(C)C	-0.37
O=C(NN=C1C[C@@H](O)[C@@H](O)[C@@H]2[C@@H]3C(=O)N(C[C@@H]4CCCO4)C(=O)[C@@H]3CC[C@H]12)OCc1ccccc1	-0.341
COC(=O)[C@H]1[C@@H](O)[C@@]2(O)c3ccccc3O[C@@]2(c2ccccc2)[C@@H]1c1ccccc1	-0.0361
CC(C)(C)N1C(=O)[C@H]2[C@H]3[C@H](O)[C@H](O)CC(=NO[C@@H]4O[C@H](CO)[C@@H](O)[C@H](O)[C@H]4O)[C@H]3CC[C@H]2C1=O	0.179
CC(C)CON=C1C[C@@H](O)[C@@H](O)[C@@H]2[C@@H]3C(=O)N(C[C@@H]4CCCO4)C(=O)[C@@H]3CC[C@@H]12	-0.0987
CC=CC1=C(CO)C(=O)[C@@H]2O[C@@H]2C1=O	-0.128
C[C@@H](c1ccccc1)N1C(=O)[C@H]2[C@H]3[C@H](O)[C@H](O)CC(=NOCc4ccccc4)[C@H]3CC[C@H]2C1=O	-0.183
C[C@H](ON=C1[C@H]2CCn3c(=O)n(-c4ccccc4)c(=O)n3[C@H]2[C@H](O)[C@@H]2O[C@H]12)c1cn([C@H](CO)Cc2ccccc2)nn1	-0.154
C[C@H]1COC(=O)[C@@H]2CCCN2C(=O)[C@@H](C)COC(=O)[C@H](Cc2ccccc2)NC1=O	-0.045
CCOC(=O)CCN1C(=O)[C@H]2[C@H]3[C@H](O)[C@H](O)CC(=NNC(=O)OCc4ccccc4)[C@@H]3CC[C@H]2C1=O	-0.218
CC(C)=CCCC(C)=CCON=C1C[C@@H](O)[C@@H](O)[C@@H]2[C@@H]3C(=O)N(c4cccc(Oc5ccccc5)c4)C(=O)[C@@H]3CC[C@@H]12	-0.128
